Measurements as given in PMC4552634, “A New Set of Chemical Starting Points with Plasmodium falciparum Transmission-Blocking Potential for Antimalarial Drug Discovery” (PLoS ONE, 2015).
Out of some 13,000 compounds screened, about 3,200 (25%) showed an effect of 50% or more. The list shows a part of the results.

System: P. falciparum stage V gametocytes
Parameters: BacTiter-Glo ATP luminescence viability of purified stage V gametocytes in 384-well plates, per cent inhibition versus DMSO
Conditions: 48 h, 5 µM; inhibitor

Compound | % Inhibition [%]
OC(CNC1CCCCCCC1)c1ccc(Cl)c(Cl)c1 (stereo not drawn) [TCMDC-141991] | -9.212
N#Cc1cccc(C(=O)Nc2cccc(-c3ccc(C(=O)Nc4cccnc4)cc3)c2)c1 [TCMDC-133695] | -12.11
O=C(Nc1cccc(CN2CCCN(Cc3ncc[nH]3)CC2)c1)c1ccc(-c2ccccc2)cc1 [TCMDC-141849] | 12.11
NC1=Nc2ccc(Cl)cc2C1(O)c1ccccc1 (stereo not drawn) [TCMDC-123492] | 3.06
Cc1cc(NCCCCCCNc2cc(C)nc3c(C)cccc23)c2cccc(C)c2n1 [TCMDC-125702] | 114
COC(=O)c1cc(C(O)CNC(C)CCCc2ccccc2)ccc1O (stereo not drawn) [TCMDC-131241] | -5.82
CC(=O)Nc1ccc(C(=O)Nc2cccc(-c3ccc(-c4nc5cc(C(F)(F)F)ccc5[nH]4)s3)c2)cn1 [TCMDC-136825] | 32.63
COC(=O)c1ccc2nc(-c3ccc(/C=C/C(=O)NCc4ccc(Cl)c(Cl)c4)cc3)[nH]c2c1 [TCMDC-140447] | 71.15
CN1CCC(NCc2cccc(-c3ccc(S(=O)(=O)NCc4ccccc4)c(F)c3)c2)CC1 [TCMDC-132219] | 107.3
CCC(=O)NC(c1ccco1)c1cc(Cl)c2cccnc2c1O (stereo not drawn) [TCMDC-123650] | -55.25
CCOc1cc(C(=O)NCCN(C(C)C)C(C)C)ccc1-c1nc2ccc(Cl)cc2[nH]1 [TCMDC-140910] | 18.37
CNS(=O)(=O)CCNCc1ccc(-c2ccc3ncnc(Nc4ccc(OCc5ccccc5)cc4)c3c2)o1 [TCMDC-138102] | -59.33
CC(Cc1ccc(C(=O)OC(c2ccccc2)c2ccccc2)cc1)NCC(O)c1ccccc1 (stereo not drawn) [TCMDC-131546] | 37.45
Cc1ccc(-n2c(=O)c3c(n4c(SC(C)C)nnc24)-c2ccccc2CC32CCCCC2)cc1 [TCMDC-125077] | -67.75
CC(C)CCN1CCCN(Cc2ccc(C(=O)Nc3ccc(F)c(F)c3)cc2)CC1 [TCMDC-136391] | 89.43
O=[N+]([O-])c1cccc(-n2nc(NCc3ccc(Cl)cc3)nc2-c2ccc(F)c(C(F)(F)F)c2)c1 [TCMDC-133541] | 77.17
O=C(/C=C/c1ccc(Cl)cc1)NCCCCCN1CCC(C(=O)Nc2ccc(Cl)c(Cl)c2)CC1 [TCMDC-136123] | -40.47
O=C(/C=C/c1ccc([N+](=O)[O-])cc1)N1CCC(NS(=O)(=O)c2ccc(Br)cc2)CC1 [TCMDC-139442] | 11.64
CN(Cc1cccc(F)c1)C1CCN(c2cc(NC(=O)c3ccc(F)cc3)ccn2)CC1 [TCMDC-135018] | 1.836
COc1cc(Nc2nccc(Nc3ccc4c(C)[nH]nc4c3)n2)cc2ccccc12 [TCMDC-138587] | -18.63
COc1cc(CS(C)(=O)=O)ccc1Nc1nccc(-c2c(-c3cccc(NC(=O)c4c(F)cccc4F)c3)nn3ccccc23)n1 [TCMDC-135792] | -6.854
